The values below come from PubChem BioAssay (NCATS).

Records with an inconclusive call do not appear. Where a call stands in place of a potency, no number is given. Unmarked numbers belong to inactive results. Active and inactive are the calls of the source. The call rests on the fitted dose curve; in most records, active means well fitted inhibition curve with a large enough effect; inconclusive means small, poorly fitted or top-dose-only effect; inactive means flat fitted curve, though single readings scatter.
Potency means the concentration at half of the fitted maximal effect.

This test is described as follows: Primary qHTS for inhibitors of nuclear receptor binding SET domain protein 2 (NSD2) in an isogenic RCH-ACV NSD2 p.E1099K mutant (9B) (AID 1645876). Further: nearly all actives have a fitted effect of over 70% in size. The following applies: RCH-ACV (leukaemia line) NSD2 E1099K (9B) viability, CellTiter-Glo, 72 h; series mostly up to 44.9 µM.
As to `CC(=O)N[C@@H](CCC(=O)O)C(=O)O`, the Potency entry was “inactive”.
Same read-out and setting: the result for `O=C1C(=O)c2ccccc2C(O)=C1C1CCC(c2ccc(Cl)cc2)CC1` (stereo not drawn) reads “inactive”.
On the same count and under the same terms, the result for `O=C(N/N=C/c1ccc([N+](=O)[O-])o1)c1ccc(O)cc1` reads 5.96 µM (active).
On the same count and under the same terms, the result for `CCCN(CCC)S(=O)(=O)c1ccc(C(=O)O)cc1` reads “inactive”; that for `NC(=S)N/N=C/c1cccnc1`, “inactive”; that for `COc1cc(C(=O)N2CCCCCCC2)cc(OC)c1OC`, “inactive”.
Take `CCN(CC)CCNc1ccc(CO)c2sc3ccccc3c(=O)c12`: the Potency was 2.66 µM (active).
On the same count and under the same terms, the result for `Cc1cccc(C)c1NC(=O)CN1CCCC1` reads “inactive”.
Still for that read-out and setting: the result for `Cc1ccc(S(=O)(=O)NC(=O)NC2CCCC2)cc1` reads “inactive”; that for `NC(N)=NN=C(/C=C/c1ccc([N+](=O)[O-])o1)/C=C/c1ccc([N+](=O)[O-])o1`, 0.668 µM (active); that for `OCc1ccccn1`, “inactive”.
As for `CCN(CC)CCNC(=O)c1cc(Br)c(N)cc1OC`, the Potency entry is “inactive”.
Same read-out and setting: the result for `Nc1ccc(S(=O)(=O)NCc2ccccc2)cc1` reads “inactive”; that for `CN(C)C(=O)Nc1ccc(Cl)c(Cl)c1`, “inactive”.
Still for that read-out and setting: the result for `COc1cc(C(=O)NCc2ccc(OCCN(C)C)cc2)cc(OC)c1OC` reads “inactive”.
The same measure, in the same setting: in the case of `O=C(O)CCc1nc2ccccc2[nH]1` it was “inactive”; in that of `COc1ccc(/C=N/NC(=O)c2ccncc2)cc1OC`, “inactive”; in that of `Oc1ccccc1C=NCc1ccccc1`, “inactive”.
`Cl/C(=C\n1cncn1)c1ccc(Cl)cc1Cl`: the Potency entry is “inactive”.
On the same count and under the same terms, in the case of `Cc1ccc2c(Br)cc(Br)c(O)c2n1` it was 7.5 µM (active).
On the same count and under the same terms, in the case of `CC(C)Cn1cnc2c1c(=O)n(C)c(=O)n2C` it was “inactive”; in that of `O=C1C(O)=C(O)C(=O)C(O)=C1O`, “inactive”.
On the same count and under the same terms, the result for `CCC(C(=O)OCCOCCN(CC)CC)c1ccccc1` (stereo not drawn) reads “inactive”.
Regarding `Nc1nc(N)c(-c2ccccc2)s1`, the Potency result was “inactive”.
Still for that read-out and setting: in the case of `OC[C@H]1O[C@@H]2O[C@H]3[C@H](O)[C@@H](O)[C@@H](O[C@H]4[C@H](O)[C@@H](O)[C@@H](O[C@H]5[C@H](O)[C@@H](O)[C@@H](O[C@H]6[C@H](O)[C@@H](O)[C@@H](O[C@H]7[C@H](O)[C@@H](O)[C@@H](O[C@H]8[C@H](O)[C@@H](O)[C@@H](O[C@H]1[C@H](O)[C@H]2O)O[C@@H]8CO)O[C@@H]7CO)O[C@@H]6CO)O[C@@H]5CO)O[C@@H]4CO)O[C@@H]3CO` it was “inactive”; in that of `Cc1cc2c(OCC(CNC(C)(C)C)OC(=O)c3ccccc3)cccc2[nH]1` (stereo not drawn), “inactive”; in that of `CCOC(=O)C(C#N)=C(c1ccccc1)c1ccccc1`, “inactive”.
`COc1ccc(C(Cl)=C(c2ccc(OC)cc2)c2ccc(OC)cc2)cc1`: the Potency entry was “inactive”.
In the case of `COc1ccc(C(=O)c2ccccc2O)c(O)c1`, the Potency result is “inactive”.
The same measure, in the same setting: the result for `O=[N+]([O-])c1cccc(S(=O)(=O)NCCNS(=O)(=O)c2cccc([N+](=O)[O-])c2)c1` reads “inactive”; that for `CCCCCCCCCCCCCCC[C@H](O)[C@@H](N)CO`, 4.73 µM (active); that for `CC(=O)NO`, “inactive”.
Consider `CC(=O)Nc1ncc([N+](=O)[O-])s1`, for which the Potency result is “inactive”.
For `CC(C)NCC(O)c1ccc2ccccc2c1` (stereo not drawn), the Potency entry is “inactive”.
Turning to `N=C(N)N1CCc2ccccc2C1`, the activity change, negative = viability loss was -4.68% [at 4.96 µM].
Take `CC(C)CCCC(C)N` (stereo not drawn): the Potency entry is “inactive”.
On the same count and under the same terms, the result for `CN1CCN(c2cc3c(cc2F)c(=O)c(C(=O)O)cn3-c2ccc(F)cc2)CC1` reads 11.9 µM (active); that for `CCN(CC)CCOc1ccc2c(c1)C(=O)c1cc(OCCN(CC)CC)ccc1-2`, 9.44 µM (active).
